Reference: PubChem BioAssay (Tox21)
Inconclusive results are not listed. Activity calls are given as the source filed them. Unless noted, the call rests on the fitted dose curve; in most records, active means well fitted curve in the direction sought with a large enough effect in the repeat runs; inconclusive means weak or mixed curves; inactive means no such curve, though single readings can be large; an effect the other way counts as inactive or inconclusive.

Key:
[1] = qHTS assay to identify small molecule HDAC inhibitors - cell viability counter screen (AID 1259365); further: series mostly up to about 92 µM; nearly all actives have a fitted effect of over 50% in size
Summary of the method: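 Viability readout: CellTiter-Glo luminescence. Wild-type HCT-116 cells, 2hr compound treatment following overnight attachment at 37 C.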

[2] = qHTS assay to identify small molecule agonists of the sonic hedgehog signaling (Shh) pathway - cell viability counter screen (AID 1259366); further: nearly all actives have a fitted effect of over 50% in size
Summary of the method: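 Viability measured fluorometrically (CellTiter-Fluor, 1hr, 37C) in 3T3 Gli1-Luc reporter cells after 23hr compound exposure within a 24hr incubation at 37C/5% CO2.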

[3] = qHTS assay to identify small molecule antagonists of the sonic hedgehog signaling (Shh) pathway - cell viability counter screen (AID 1259367); further: nearly all actives have a fitted effect of over 55% in size
Summary of the method: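 Using CellTiter-Fluor, viability of Gli1-Luc reporter 3T3 cells is read by fluorescence in the wells used for the Shh luciferase assay. Treatment lasts 23 hr with conditioned medium, then reagent 1 hr at 37C.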

[4] = qHTS assay to identify small molecule agonists of the sonic hedgehog signaling (Shh) pathway (AID 1259368; calls by dose curve;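 further: NIH/3T3-derived 3T3Gli1-Luc cells carrying a stable Gli1-driven firefly luciferase reporter; series mostly up to about 92 µM; nearly all actives have a fitted effect of over 15% in size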)
Summary of the method: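 Luminescent signal was taken as a measure of Gli1-controlled luciferase expression in stably transfected NIH/3T3-derived cells that had been treated for 24 hr with compounds delivered in DMSO.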

[5] = qHTS assay to identify small molecule antagonists of the sonic hedgehog signaling (Shh) pathway (AID 1259369; calls by dose curve; further: nearly all actives have a fitted effect of over 45% in size)
Summary of the method: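 Screening used 3T3Gli1-Luc cells at 2,000 per well, compounds delivered in DMSO, and conditioned medium as agonist stimulus; plates incubated 24hr at 37 C and 5% CO2 before a 30min luciferase step.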

[6] = target: Estrogen receptor beta (Homo sapiens) (UniProt Q92731); experiment: qHTS assay to identify small molecule antagonists of the estrogen receptor beta (ER-beta) signaling pathway (AID 1259378; active means well fitted inhibition curve with a large enough effect in the signal ratio in the repeat runs, not every such curve was filed as active; the % refers to the signal ratio)
Estrogen receptor beta (Homo sapiens), sequence (Q92731 whole entry, looked up): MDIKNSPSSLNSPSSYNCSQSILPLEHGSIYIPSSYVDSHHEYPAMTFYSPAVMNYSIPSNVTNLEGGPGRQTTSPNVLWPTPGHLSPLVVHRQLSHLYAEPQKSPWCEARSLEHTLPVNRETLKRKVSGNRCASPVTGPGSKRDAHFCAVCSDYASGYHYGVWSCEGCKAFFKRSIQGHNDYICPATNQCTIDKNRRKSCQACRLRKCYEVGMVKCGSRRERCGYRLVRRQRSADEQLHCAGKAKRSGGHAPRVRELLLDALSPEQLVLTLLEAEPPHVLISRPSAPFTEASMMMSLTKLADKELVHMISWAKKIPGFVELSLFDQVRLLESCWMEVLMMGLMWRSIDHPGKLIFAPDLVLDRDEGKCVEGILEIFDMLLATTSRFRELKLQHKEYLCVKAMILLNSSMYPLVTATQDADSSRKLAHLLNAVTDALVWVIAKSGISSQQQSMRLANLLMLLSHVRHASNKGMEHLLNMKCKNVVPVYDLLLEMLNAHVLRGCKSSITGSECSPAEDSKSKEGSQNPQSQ
Summary of the method: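 Antagonist mode: compounds added to beta-lactamase reporter HEK293T ER-beta-UAS cells stimulated with E2 (1nM final), 16 hr at 37C. LiveBLAzer B/G FRET substrate, 2 hours room temperature, fluorescence read-out.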

[7] = qHTS assay to identify small molecule agonists of the androgen receptor (AR) signaling pathway in the presence of an antagonist - cell viability counter screen (AID 1259379);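 further: MDA-kb2 human breast cancer cells carrying an MMTV luciferase reporter; series mostly up to about 92 µM; nearly all actives have a fitted effect of over 25% in size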
Summary of the method: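 In MDA-kb2 cells (human breast carcinoma, MMTV-luciferase), compounds at 15 concentrations plus 3.0uM nilutamide; 16 hr, 37C, 0% CO2; CellTiter-Fluor fluorescence read for viability.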

[8] = qHTS assay to identify small molecule agonists of the estrogen receptor beta (ER-beta) signaling pathway - cell viability counter screen (AID 1259380); further: nearly all actives have a fitted effect of over 30% in size
Summary of the method: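 Viability of ER-beta-UAS-bla HEK293T cells was determined by CellTiter-Glo luminescence following 16 hr treatment with test compounds at 37C.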

[9] = qHTS assay to identify small molecule antagonists of the estrogen receptor beta (ER-beta) signaling pathway - cell viability counter screen (AID 1259382);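 further: HEK293T cells carrying ER-beta-UAS-bla reporter stimulated with estradiol; series mostly up to about 92 µM; nearly all actives have a fitted effect of over 55% in size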
Summary of the method: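 Tox21 10K library tested in qHTS format on ER-beta-bla HEK293T cells stimulated with 1nM E2; 16 hr treatment at 37C. Same-well CellTiter-Glo luminescence served as the cell viability measure.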

[10] = target: Estrogen receptor (Homo sapiens) (UniProt P03372); experiment: qHTS assay to identify small molecule agonists of the estrogen receptor alpha (ER-alpha) signaling pathway in the presence of an antagonist (AID 1259383; calls by dose curve; further: top concentration of the series differs between compounds; nearly all actives have a fitted effect of over 15% in size)
Estrogen receptor (Homo sapiens), sequence (P03372 whole entry, looked up): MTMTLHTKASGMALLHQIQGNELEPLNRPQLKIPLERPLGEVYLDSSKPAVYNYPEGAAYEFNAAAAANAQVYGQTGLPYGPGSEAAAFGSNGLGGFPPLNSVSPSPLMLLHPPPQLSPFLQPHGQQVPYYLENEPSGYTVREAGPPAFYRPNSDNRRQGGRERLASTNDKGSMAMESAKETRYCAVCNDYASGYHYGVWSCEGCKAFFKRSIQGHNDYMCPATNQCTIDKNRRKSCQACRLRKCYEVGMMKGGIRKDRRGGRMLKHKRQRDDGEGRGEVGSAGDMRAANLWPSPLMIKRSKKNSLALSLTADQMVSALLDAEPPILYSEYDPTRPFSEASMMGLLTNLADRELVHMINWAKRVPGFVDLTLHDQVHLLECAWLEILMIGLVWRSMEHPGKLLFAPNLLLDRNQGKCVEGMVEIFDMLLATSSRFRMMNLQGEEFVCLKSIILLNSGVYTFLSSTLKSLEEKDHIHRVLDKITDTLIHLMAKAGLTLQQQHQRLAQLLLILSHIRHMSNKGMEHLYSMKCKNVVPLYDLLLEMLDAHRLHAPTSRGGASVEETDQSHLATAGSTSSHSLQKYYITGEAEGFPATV
Summary of the method: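 In VM7Luc4E2 cells, 4,000 per well, compounds at 15 concentrations were co-incubated 22hr at 37C with 10.0nM final ICI-182,780. Luminescence from the stably transfected 4×ERE-luciferase reporter was recorded 30min after ONE-Glo addition.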

[11] = qHTS assay to identify small molecule agonists or antagonists of the thyroid stimulating hormone receptor (TSHR) signaling pathway - wild type cell line counter screen (AID 1259384; calls by dose curve)
Summary of the method: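 Counter screen in untransfected Hek293: compounds (15-point titration, triplicate) plus phosphodiesterase inhibitor Ro20-1724 added after 18 h plating; 30 min RT. Intracellular cAMP via competitive d2/cryptate immunoassay, 1 h incubation.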

[12] = target: Thyrotropin receptor (Homo sapiens) (UniProt P16473); experiment: qHTS assay to identify small molecule antagonists of the thyroid stimulating hormone receptor (TSHR) signaling pathway (AID 1259385; calls by dose curve; further: nearly all actives have a fitted effect of over 20% in size)
Thyrotropin receptor (Homo sapiens), sequence (P16473 whole entry, looked up): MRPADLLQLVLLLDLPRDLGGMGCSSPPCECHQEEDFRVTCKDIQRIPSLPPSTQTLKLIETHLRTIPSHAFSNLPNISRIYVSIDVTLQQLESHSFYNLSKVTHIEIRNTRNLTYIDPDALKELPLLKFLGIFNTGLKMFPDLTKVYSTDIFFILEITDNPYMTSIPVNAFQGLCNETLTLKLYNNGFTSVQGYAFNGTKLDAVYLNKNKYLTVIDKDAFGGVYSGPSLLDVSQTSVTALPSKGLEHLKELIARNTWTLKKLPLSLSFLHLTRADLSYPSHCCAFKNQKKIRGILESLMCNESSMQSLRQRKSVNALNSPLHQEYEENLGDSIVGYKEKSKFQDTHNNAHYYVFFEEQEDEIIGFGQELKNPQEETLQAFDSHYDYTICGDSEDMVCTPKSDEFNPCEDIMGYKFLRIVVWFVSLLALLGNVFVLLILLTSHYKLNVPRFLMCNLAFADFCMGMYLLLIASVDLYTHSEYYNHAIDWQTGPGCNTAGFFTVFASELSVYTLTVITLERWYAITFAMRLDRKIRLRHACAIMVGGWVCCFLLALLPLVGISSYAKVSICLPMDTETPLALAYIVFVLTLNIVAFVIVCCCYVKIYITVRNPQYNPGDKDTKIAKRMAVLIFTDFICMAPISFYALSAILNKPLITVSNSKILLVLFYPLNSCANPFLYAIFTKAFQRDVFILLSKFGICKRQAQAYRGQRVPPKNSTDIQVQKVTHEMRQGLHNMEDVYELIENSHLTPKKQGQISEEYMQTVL
Summary of the method: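 Antagonist mode: compound-treated TSHR-expressing HEK293 cells were stimulated with 1.5 ng/mL TSH (final) in presence of Ro20-1724 for 30 min at RT. HTRF cAMP detection after 1 h; each compound tested at 15 concentrations, triplicate.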

[13] = qHTS assay to identify small molecule agonists of the estrogen receptor alpha (ER-alpha) signaling pathway in the presence of an antagonist - cell viability counter screen (AID 1259386);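 further: series mostly up to about 92 µM; cells exposed to compounds for 22 h at 37 °C before the viability read; nearly all actives have a fitted effect of over 30% in size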
Summary of the method: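 Fluorescent CellTiter-Fluor viability signal from VM7Luc4E2 cells, with the reagent added during the final hour of a 22hr compound exposure at 37C in the presence of 10.0nM ICI-182,780.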

[14] = target: Progesterone receptor (Homo sapiens) (UniProt P06401); experiment: qHTS assay to identify small molecule agonists of the progesterone receptor (PR) signaling pathway (AID 1346784; calls by dose curve; further: nearly all actives have a fitted effect of over 30% in size; further: potency means the concentration at half of the fitted maximal effect)
Progesterone receptor (Homo sapiens), sequence (P06401 whole entry, looked up): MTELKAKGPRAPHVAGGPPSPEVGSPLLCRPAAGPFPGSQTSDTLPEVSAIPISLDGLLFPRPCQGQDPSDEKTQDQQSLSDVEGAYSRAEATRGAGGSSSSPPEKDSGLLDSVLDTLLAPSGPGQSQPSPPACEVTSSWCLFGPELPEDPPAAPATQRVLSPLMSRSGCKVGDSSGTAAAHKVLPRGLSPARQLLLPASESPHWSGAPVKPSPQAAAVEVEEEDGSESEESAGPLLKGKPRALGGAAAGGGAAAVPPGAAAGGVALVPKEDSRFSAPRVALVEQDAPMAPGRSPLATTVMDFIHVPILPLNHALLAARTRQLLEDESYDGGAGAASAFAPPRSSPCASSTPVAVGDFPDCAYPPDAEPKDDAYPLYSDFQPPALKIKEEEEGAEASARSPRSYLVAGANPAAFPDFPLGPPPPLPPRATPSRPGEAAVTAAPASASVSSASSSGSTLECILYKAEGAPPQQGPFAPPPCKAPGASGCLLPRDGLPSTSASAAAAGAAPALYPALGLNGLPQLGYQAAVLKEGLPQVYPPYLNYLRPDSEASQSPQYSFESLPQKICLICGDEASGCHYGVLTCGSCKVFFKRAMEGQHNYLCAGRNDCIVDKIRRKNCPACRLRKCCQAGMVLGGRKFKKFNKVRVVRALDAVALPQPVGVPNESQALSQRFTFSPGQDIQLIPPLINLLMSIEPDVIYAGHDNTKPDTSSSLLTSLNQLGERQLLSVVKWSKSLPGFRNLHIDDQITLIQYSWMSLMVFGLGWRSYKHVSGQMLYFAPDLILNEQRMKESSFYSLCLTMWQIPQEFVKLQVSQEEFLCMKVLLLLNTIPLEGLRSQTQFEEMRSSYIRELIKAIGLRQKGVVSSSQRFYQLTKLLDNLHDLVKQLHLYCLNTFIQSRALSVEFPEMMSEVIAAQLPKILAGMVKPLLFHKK
Summary of the method: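 Agonist mode, quantitative HTS format in a HEK 293T line expressing a UAS-controlled beta-lactamase reporter; 16 hr compound exposure at 37C in 2% charcoal-stripped FBS, then LiveBLAzer B/G FRET fluorescence.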

[15] = target: Progesterone receptor (Homo sapiens) (UniProt P06401); experiment: qHTS assay to identify small molecule antagonists of the progesterone receptor (PR) signaling pathway (AID 1346795; active means well fitted inhibition curve with a large enough effect in the signal ratio in the repeat runs, not every such curve was filed as active; the % refers to the signal ratio)
Summary of the method: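 HEK293T PR-UAS-bla reporter cells in charcoal-stripped serum (2%) received compound after a 6 hr settling period, followed by R5020 agonist at 1 nM final; 16 hr incubation preceded the FRET substrate step and fluorescence measurement.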

[16] = qHTS assay to identify small molecule antagonists of the progesterone receptor (PR) signaling pathway - cell viability counter screen (AID 1346798); further: series mostly up to about 92 µM; nearly all actives have a fitted effect of over 50% in size
Summary of the method: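 Same-well multiplex: after 16 hr at 37C with compound and R5020 stimulation, HEK293T cells carrying a UAS-bla reporter received LiveBLAzer substrate (2 hr RT), then CellTiter-Glo (30 min RT) for luminescent viability.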

[17] = qHTS assay to identify small molecule agonists of the progesterone receptor (PR) signaling pathway - cell viability counter screen (AID 1346799; calls by dose curve; further: nearly all actives have a fitted effect of over 45% in size)
Summary of the method: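 Counter screen for cytotoxicity: compound-treated PR-UAS-bla HEK293T cells (16 hr, 37C, 5% CO2) were assayed with CellTiter-Glo, luminescence measured after 30 min at room temperature.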

[18] = qHTS assay to identify small molecule antagonists of the TGF-beta/Smad signaling pathway - cell viability counter screen (AID 1346824); further: nearly all actives have a fitted effect of over 50% in size
Summary of the method: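 Cytotoxicity counter-screen run in the same wells as the beta-lactamase Smad reporter read: CellTiter-Glo luminescence after 30 min at room temperature. HEK 293T SBE-bla cells had 5 hr compound exposure at 37 C with TGF-beta1 (0.25 ng/mL stock).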

[19] = target: Androgen receptor (Homo sapiens) (UniProt P10275); experiment: qHTS assay to identify small molecule agonists of the androgen receptor (AR) signaling pathway in the presence of an antagonist (AID 1259381; calls by dose curve; further: nearly all actives have a fitted effect of over 15% in size)
Androgen receptor (Homo sapiens), sequence (P10275 whole entry, looked up): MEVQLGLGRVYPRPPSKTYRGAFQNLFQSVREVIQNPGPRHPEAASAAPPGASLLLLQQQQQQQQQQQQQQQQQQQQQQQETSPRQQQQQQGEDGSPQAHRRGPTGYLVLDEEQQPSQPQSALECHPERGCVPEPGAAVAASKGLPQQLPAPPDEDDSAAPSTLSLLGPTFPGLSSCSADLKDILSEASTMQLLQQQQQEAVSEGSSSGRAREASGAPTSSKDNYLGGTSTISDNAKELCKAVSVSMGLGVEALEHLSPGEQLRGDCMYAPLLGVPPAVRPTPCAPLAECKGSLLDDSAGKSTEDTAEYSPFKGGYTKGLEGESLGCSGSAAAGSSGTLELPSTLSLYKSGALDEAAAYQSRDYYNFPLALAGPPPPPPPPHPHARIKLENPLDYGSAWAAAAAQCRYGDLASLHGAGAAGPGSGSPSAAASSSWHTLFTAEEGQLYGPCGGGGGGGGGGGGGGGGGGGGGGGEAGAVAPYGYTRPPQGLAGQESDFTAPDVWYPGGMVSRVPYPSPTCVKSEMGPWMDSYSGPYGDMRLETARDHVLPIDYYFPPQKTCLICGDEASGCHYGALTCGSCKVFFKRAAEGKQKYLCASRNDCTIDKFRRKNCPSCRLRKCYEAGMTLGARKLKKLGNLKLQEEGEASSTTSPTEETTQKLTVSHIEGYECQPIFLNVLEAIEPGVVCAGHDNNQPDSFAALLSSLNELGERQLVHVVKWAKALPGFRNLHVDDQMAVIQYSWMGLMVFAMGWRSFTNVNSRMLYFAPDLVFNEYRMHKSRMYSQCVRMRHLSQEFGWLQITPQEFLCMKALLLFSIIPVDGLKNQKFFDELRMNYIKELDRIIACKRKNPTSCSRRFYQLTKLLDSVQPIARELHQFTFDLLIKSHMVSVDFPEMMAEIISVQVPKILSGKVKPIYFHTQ
Summary of the method: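 Here, 15-concentration compound series were pin-transferred onto MDA-kb2 MMTV-luciferase cells already dosed with nilutamide (3.0uM final). After 16hr at 37C, ONE-Glo was added and luminescence read 30min later at room temperature.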

[20] = target: Estrogen receptor beta (Homo sapiens) (UniProt Q92731); experiment: qHTS assay to identify small molecule agonists of the estrogen receptor beta (ER-beta) signaling pathway (AID 1259377; active means well fitted activation curve with a large enough effect in the signal ratio in the repeat runs, not every such curve was filed as active; the % refers to the signal ratio)
Summary of the method: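 A UAS-controlled beta-lactamase reporter in ER-beta-UAS-bla HEK293T cells reports receptor activation. Compounds act for 16 hr at 37C in 2% charcoal-stripped serum, and a FRET substrate is read by fluorescence after 2 hours.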
On the % scale 0 is the no-effect control and ±100 the full control effect.

CN(C)CCc1c[nH]c2ccc(CS(=O)(=O)N3CCCC3)cc12
inactive: outcome [1] | outcome [2] | outcome [3] | outcome [4] | Potency [5] | outcome [6] | outcome [7] | Potency [8] | outcome [9] | Potency [10] | outcome [11] | outcome [12] | outcome [13] | Potency [14] | Potency [15] | outcome [16] | Potency [17] | outcome [18]

COCc1nnc(-c2ccc[n+]([O-])c2)n1-c1c(Cl)c(Cl)cc2[nH]c(=O)c(=O)[nH]c12
inactive: outcome [1] | outcome [2] | outcome [3] | outcome [4] | Potency [5] | outcome [6] | outcome [7] | outcome [19] | outcome [9] | Potency [10] | outcome [11] | outcome [12] | outcome [13] | Potency [14] | outcome [16] | Potency [17] | outcome [18]

NCC1CCC(C(=O)Oc2ccc(CCC(=O)O)cc2)CC1 (stereo unspecified)
inactive: outcome [1] | outcome [2] | outcome [3] | outcome [4] | Potency [5] | outcome [6] | outcome [7] | Potency [8] | outcome [9] | Potency [10] | outcome [11] | outcome [12] | outcome [13] | Potency [14] | outcome [16] | Potency [17] | outcome [18]

c1cc2ccc3ccc4ccc5cccc6c(c1)c2c3c4c56
inactive: activity change, negative = cytotoxicity [1] 2.08% [at 3.27 µM] | viability change, negative = cytotoxic [2] 2.39% [at 3.27 µM] | viability change, negative = cytotoxic [3] -2.17% [at 3.27 µM] | activity change [4] 0.83% [at 3.27 µM] | activity change, negative = inhibition [5] 17.2% [at 3.27 µM] | activity, negative = inhibition [6] 4.07% [at 3.27 µM] | activity change, negative = cytotoxicity [7] 2.9% [at 3.27 µM] | activity change, negative = cytotoxicity [8] 0.89% [at 3.32 µM] | activity change, negative = cytotoxicity [9] -0.247% [at 3.27 µM] | cAMP activity change [11] 5.35% [at 3.27 µM] | activity change, negative = inhibition [12] -1.71% [at 3.27 µM] | activity change, negative = cytotoxicity [13] 1.86% [at 3.27 µM] | activity change, negative = inhibition [15] 17.5% [at 3.27 µM] | activity change, negative = cytotoxicity [16] 2.42% [at 3.27 µM] | viability change, negative = cytotoxic [18] 5.15% [at 2.72 µM]
active: Potency [14] 385 nM

CCCCCCC(O)CO (stereo unspecified)
inactive: outcome [1] | outcome [2] | outcome [3] | outcome [4] | Potency [5] | outcome [6] | outcome [7] | Potency [8] | outcome [9] | Potency [10] | outcome [13] | Potency [14] | outcome [16] | Potency [17] | outcome [18]

CC(C)CC(O)Cc1ccccc1 (stereo unspecified)
inactive: outcome [1] | outcome [2] | outcome [3] | outcome [4] | Potency [5] | outcome [6] | outcome [7] | outcome [19] | Potency [10] | outcome [11] | outcome [12] | outcome [13] | Potency [14] | outcome [16] | Potency [17] | outcome [18]

Cc1cc(O)c(Cl)cc1C
inactive: outcome [1] | outcome [2] | outcome [3] | outcome [4] | Potency [5] | outcome [6] | outcome [7] | Potency [8] | outcome [9] | Potency [10] | outcome [11] | outcome [12] | outcome [13] | Potency [14] | Potency [15] | outcome [16] | Potency [17] | outcome [18]

C[C@@H]1CCC[C@H](C)N1CCCC(O)(c1ccccc1)c1ccccn1 (stereo partly specified)
inactive: outcome [1] | outcome [2] | outcome [3] | outcome [4] | Potency [5] | outcome [6] | outcome [7] | Potency [8] | outcome [19] | outcome [9] | Potency [10] | outcome [11] | outcome [12] | outcome [13] | Potency [14] | Potency [15] | outcome [16] | outcome [18]

COC(=O)/C=C(\C)CCC=C(C)C
inactive: outcome [1] | outcome [2] | outcome [3] | outcome [4] | Potency [5] | outcome [6] | outcome [7] | Potency [8] | outcome [9] | Potency [10] | outcome [11] | outcome [12] | outcome [13] | Potency [14] | Potency [15] | outcome [16] | outcome [18]

O=C[C@@H](O)[C@H](O)[C@H](O)CO
inactive: outcome [1] | outcome [2] | outcome [3] | outcome [4] | Potency [5] | outcome [6] | outcome [7] | Potency [8] | outcome [19] | outcome [9] | outcome [11] | outcome [12] | outcome [13] | Potency [14] | Potency [15] | outcome [16] | Potency [17] | outcome [18]

CCCCN(CCCC)CCCCCCN(CCCC)CCCC
inactive: outcome [1] | outcome [2] | outcome [3] | outcome [4] | Potency [5] | outcome [6] | outcome [7] | Potency [8] | outcome [9] | Potency [10] | outcome [11] | outcome [12] | outcome [13] | outcome [16] | Potency [17] | outcome [18]

O=C(O)CCC(=O)Nc1ccc(S(=O)(=O)Nc2nccs2)cc1
inactive: outcome [1] | outcome [2] | outcome [3] | outcome [4] | Potency [5] | Potency [20] | outcome [7] | outcome [9] | outcome [13] | Potency [15] | outcome [16] | Potency [17] | outcome [18]

O=C1CC2(CCCC2)CC(=O)N1CCNCC1COc2ccccc2O1 (stereo unspecified)
inactive: outcome [1] | outcome [2] | outcome [3] | outcome [4] | Potency [5] | outcome [6] | outcome [7] | Potency [8] | outcome [11] | outcome [12] | outcome [13] | Potency [14] | Potency [15] | outcome [16] | outcome [18]

CCCCCCCCCCCC(C)=O
inactive: outcome [1] | outcome [2] | outcome [3] | outcome [4] | Potency [5] | outcome [6] | outcome [7] | outcome [9] | Potency [10] | outcome [11] | outcome [12] | outcome [13] | Potency [14] | Potency [15] | outcome [16] | Potency [17] | outcome [18]
